# BL2 CD40 inh = CD40 pathway inhibition in BL2 cells. BL2 NF-kB luciferase reporter, CD40L-induced, 4 h. inhibition, % at 10 µM. 83,000 tested, 0.94% active;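 active = mean inhibition of at least 50% with a set share of replicates also reaching that level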;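 note: 0% = neutral control wells and 100% = IKK inhibitor VII at 50 µM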
# Numbers without * were called inactive; [ ] = dose if it differs, or a comment. The full list was thinned out, with hits kept by preference.
SMILES,BL2 CD40 inh
CCOC(=O)c1cc(-c2cccs2)[nH]n1,-11
C[C@H]1CN([C@@H](C)CO)C(=O)c2c(c3ccccc3n2C)-c2ccccc2CO[C@@H]1CN(C)C(=O)Nc1cccc(C(F)(F)F)c1,64*[25 µM]
C(=Cc1cnc2ccccc2n1)c1ccc2c(c1)OCO2,98*
N#C[C@@H]1[C@H](c2ccccc2)[C@H](CO)N1C(=O)CCN1CCCCC1,1[25 µM]
CCCNC(=O)N1[C@H](C#N)[C@H](c2ccc(-c3cccnc3)cc2)[C@H]1CO,3[25 µM]
O=C1C=CC(=O)N1Cc1cccnc1,7
C[C@@H]1CN([C@H](C)CO)C(=O)c2c(c3ccccc3n2C)-c2ccccc2CO[C@@H]1CN(C)S(C)(=O)=O,-8
COCCNC(=O)C[C@H]1C[C@@H]2c3cc(NC(=O)CN(C)C)ccc3O[C@@H]2[C@@H](CO)O1,-2[25 µM]
CC(=O)NC12CC3CC(C1)CC(C(=O)OCC(=O)c1ccc4c(c1)OCCO4)(C3)C2,59*
Cc1noc(C)c1S(=O)(=O)N(C)C[C@@H]1OCc2ccccc2-c2c(n(C)c3ccccc23)C(=O)N([C@H](C)CO)C[C@H]1C,45[25 µM]
O=C(CCCCC(=O)OC1CCCCC1)OC1CCCCC1,-10
N#C[C@H]1[C@@H](c2ccccc2)[C@H](CO)N1C(=O)Cc1ccccc1,-4[25 µM]
O=C(CN1C(=O)c2cccc([N+](=O)[O-])c2C1=O)OCC(=O)N1CCCCC1,61*
C/C=C/c1ccc([C@H]2[C@@H](CO)N(C(=O)CC)[C@@H]2CNC(=O)CC2CC2)cc1,-3
C[C@H]1CN([C@@H](C)CO)C(=O)c2c(c3ccccc3n2C)-c2ccccc2CO[C@H]1CN(C)C(=O)Nc1cccc(C(F)(F)F)c1,55*[25 µM]
O=C(c1cc2ccccc2s1)N1CCOCC1,-7
c1ccc(N2CCN(c3nc4cc5c(cc4s3)OCCO5)CC2)cc1,-76
Cc1cc(C)cc(N2C(=O)CC(Sc3nnnn3-c3ccccc3)C2=O)c1 (stereo not given),99*
Cc1cccc(S(=O)(=O)N(C)C[C@@H]2OCc3ccccc3-c3c(n(C)c4ccccc34)C(=O)N([C@H](C)CO)C[C@@H]2C)c1,15
CO[C@@H]1CN(C)C(=O)c2cc(NC(=O)NC3CCCCC3)ccc2OC[C@@H](C)N(CC2CC2)C[C@H]1C,-4
N#C[C@@H]1[C@@H](c2ccc(C#Cc3ccccc3F)cc2)[C@H](CO)N1C(=O)C1CCCC1,-7
C[C@@H]1CN([C@@H](C)CO)C(=O)CCCn2cc(nn2)CO[C@@H]1CN(C)C(=O)c1ccc2ccn(C)c2c1,2[25 µM]
CN(C)CC(=O)N1[C@H](CO)[C@H](c2ccccc2-c2ccc(C(=O)N(C)C)cc2)[C@@H]1C#N,-9[25 µM]
COc1ccccc1-c1ccc([C@@H]2[C@@H](CO)N(C(=O)C3CCOCC3)[C@H]2C#N)cc1,-6[25 µM]
O=C(O)C[C@@H]1C[C@@H]2c3cc(NC(=O)Cc4ccncc4)ccc3O[C@@H]2[C@H](CO)O1,9[25 µM]
SMILES,BL2 CD40 inh
O=C(Cc1ccccc1)N1CC[C@@H]2[C@H]1c1cc(C#Cc3cccc(F)c3)ccc1N[C@@H]2CO,82*[25 µM]
O=C(Nc1ccc(NC(=O)c2cccs2)cc1)c1ccc2c(c1)OCCO2,3
C[C@@H]1CN([C@H](C)CO)C(=O)CCCn2cc(nn2)CO[C@@H]1CN(C)C(=O)c1ccncc1,-5[25 µM]
COc1ccc(C(=O)Nc2ccc(NC(C)=O)cc2)cc1S(=O)(=O)N1CCCC1,-1
O=C(COc1cccnc1[N+](=O)[O-])c1ccc(Cl)s1,92*
O=C(c1ccc([N+](=O)[O-])o1)N1CCN(c2nc3ccc(F)cc3s2)CC1,32*
N#C[C@H]1[C@@H](c2ccc(C#Cc3ccc(F)cc3)cc2)[C@H](CO)N1C(=O)C1CCC1,6[25 µM]
CC1CCN(S(=O)(=O)c2ccc3c(c2)oc(=O)n3C)CC1,8
CCCNC(=O)N1C[C@H]2[C@@H](c3ccccc31)[C@@H](CO)N2Cc1cccc(OC)c1,-9[25 µM]
CC(=O)N(C)C[C@@H]1Oc2c(NS(C)(=O)=O)cccc2C(=O)N(C)C[C@@H]1C,3
O=C(C1CCOCC1)N1C[C@@H]2[C@H](c3ccccc31)[C@H](CO)N2Cc1ccc(Cl)cc1,-8[25 µM]
O=C(NC1CCC1)[C@@H]1[C@@H](CO)[C@@H]2Cn3c(ccc(C4=CCCCC4)c3=O)[C@H]1N2CC1CC1,-4
OC(COC(c1ccc(F)cc1)c1ccc(F)cc1)CN1CCCC1 (stereo not given),6
CN1[C@H](C(=O)NC2CCC2)[C@@H](CO)[C@@H]2Cn3c(ccc(/C=C/c4ccccc4)c3=O)[C@@H]21,-9
O=C(Nc1ccccc1N1CCCCC1)c1ccc(-c2ccc(Cl)cc2)o1,-2
O=C(C1CCCC1)N1[C@@H](CO)[C@@H]2c3ccccc3N(S(=O)(=O)c3ccccc3)C[C@@H]21,7
COc1cccc(-c2ccc3c(c2)[C@@H]2[C@@H](CCN2C(=O)C2CCCCC2)[C@@H](CO)N3)c1,-26[25 µM]
COCC#Cc1ccc([C@H]2[C@H]3CN(C(=O)C4CCCCC4)CC(=O)N3[C@H]2CO)cc1,2[25 µM]
Cc1cc(C)c2c(N)c(C(=O)Nc3nccs3)sc2n1,70*
O=C(Cc1cccnc1)N1[C@H](CO)[C@H](c2ccccc2)[C@@H]1CNCC1CCC1,2[25 µM]
Oc1ccc2ccccc2c1CNc1cnc2ccccc2c1,54*
Cc1noc(C)c1S(=O)(=O)N(C)C[C@@H]1OCc2cn(nn2)CCCC(=O)N([C@H](C)CO)C[C@@H]1C,-6[25 µM]
O=C1C=CC2C3C(=O)N(c4ccccc4)C(=O)C3C1N2Cc1ccccc1 (stereo not given),100*
C/C=C/c1ccc([C@@H]2[C@H](CO)N(C(=O)CN(C)C)C23CN(C(=O)C2CCOCC2)C3)cc1,-10[25 µM]
CCCCn1c(NC(C)=O)c(C#N)c2nc3ccccc3nc21,-1
SMILES,BL2 CD40 inh
CCC(=O)N1[C@H](CN(C)C(=O)CN2CCOCC2)[C@@H](c2ccccc2)[C@@H]1CO,-1
COc1ccccc1CN1[C@H](CO)[C@@H]2c3ccccc3N(C(=O)C3CC3)C[C@@H]21,0
C[C@@H]1CN(C)C(=O)Cc2ccccc2O[C@H]1CN(C)C(=O)OC(C)(C)C,-4
COc1ccc(-c2ccc3n(c2=O)C[C@H]2[C@H](CO)[C@@H](C(=O)N4CCCCC4)[C@@H]3N2C)cc1,10[25 µM]
Cn1c(SSc2ccc(-c3cccnc3)n2C)ccc1-c1cccnc1,48*
COCCn1c(C)cc(C(=O)COC(=O)c2ccc(Br)o2)c1C,48*
CN(Cc1ccccc1)C(=O)C(Cc1ccc2ccccc2c1)NC(=O)C1CCCN1C(=O)Nc1ccccc1[N+](=O)[O-] (stereo not given),15[25 µM]
C[C@@H]1CN([C@@H](C)CO)C(=O)c2cc(C3=CCCCC3)cnc2O[C@H]1CN(C)S(=O)(=O)c1cn(C)cn1,-15[25 µM]
c1ccc(-c2nc(N3CCCCCC3)c3ccccc3n2)nc1,53*
COc1ccc(S(=O)(=O)N(Cc2cccnc2)Cc2cc3ccccc3[nH]c2=O)cc1,6
C[C@@H]1CN([C@@H](C)CO)C(=O)c2cc(NC(=O)Cc3cn(C)c4ccccc34)ccc2O[C@H]1CN(C)S(C)(=O)=O,-4
O=S(=O)(c1ccc(F)cc1)N1[C@@H]2CNC[C@H]1C2c1ccc(-c2cccc(F)c2)cc1 (stereo not given in full),-12
Cc1onc(-c2ccccc2)c1C(=O)OCC(=O)c1ccc[nH]1,-6
N#C[C@@H]1[C@@H](c2ccc(C#Cc3ccc(F)cc3)cc2)[C@H](CO)N1C(=O)C1CCCC1,-2
COCC(=O)N1C[C@@H]2[C@H](c3ccccc31)[C@H](CO)N2C(=O)c1ccncc1,10[25 µM]
C[C@H](CO)N1C[C@H](C)[C@H](CN(C)S(=O)(=O)c2cccc(F)c2)OCc2ccccc2-c2c(n(C)c3ccccc23)C1=O,-3
O=C(c1ccccc1)N1C[C@@H]2[C@H](c3ccccc31)[C@@H](CO)N2C(=O)c1cccc(F)c1,18
CCC(=O)NC(c1ccc(OC)cc1)c1cc(Cl)c2cccnc2c1O (stereo not given),8
COc1ccccc1C#Cc1ccc([C@H]2[C@@H](C#N)N(C(=O)C3CCC3)[C@@H]2CO)cc1,-7[25 µM]
CCC(=O)Nc1ccc2c(c1)C(=O)N(C)C[C@@H](OC)[C@H](C)CN(Cc1nccs1)[C@@H](C)CO2,-5[25 µM]
CCOc1ccc(OCc2cccc(C(=O)N3CCOCC3)c2)cc1,90*
